Test results from the supplement of paper PMC10338343.
± gives the standard deviation.

What was measured:
[1] = system: MILI (PIWIL2) piRISC loaded with L1MC piRNA (26 nt); assay: pre-steady-state target cleavage rate (min^-1); guide: L1MC piRNA 5'p-UAACUAAAUACUAUGCAAGCUGUAGG; higher = faster piRNA-guided slicing of the target
Method in brief: (§1)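 With or without 500 nM GTSF1 partner protein, 1 nM active affinity-purified piRISC carrying one synthetic guide was mixed with 0.1 nM transcribed, DNA-blocked target RNA library in HEPES–potassium acetate buffer at 33 °C for 0–8 or 0–960 min. Uncleaved targets were sequenced and normalised to depth and to weakly complementary targets, three trials were pooled, and k3 was capped at 0.0001 min^-1. The pre-steady-state cleavage rate came from a burst-and-steady-state fit.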

[2] = system: EfPiwi piRISC loaded with L1MC piRNA (26 nt); assay: pre-steady-state target cleavage rate (min^-1); auxiliary factor: 500 nM Ephydatia muelleri Gtsf1; guide: L1MC piRNA 5'p-UAACUAAAUACUAUGCAAGCUGUAGG; MIWI and MILI are mouse PIWI proteins and EfPiwi is from a freshwater sponge; tags in brackets are library labels; higher = faster piRNA-guided slicing of the target
Method in brief: as §1

[3] = auxiliary factor: 500 nM mouse GTSF1
[4] = auxiliary factor: none (no GTSF1)

Sequence	pre-steady-state target cleavage rate [1, 3]	pre-steady-state target cleavage rate [1, 4]	pre-steady-state target cleavage rate [2]
UCCUGGAUGAGCUUGCAUAGUACUUUAGUUA	0.0613 ± 0.0089	0.00632 ± 0.0026	0.00806 ± 0.003
UCCUGGAUGUCCUUGCAUAGUAUUUGGUUA	0.0891 ± 0.016	0.00707 ± 0.0022	0.00366 ± 0.0027
UCCUGGAACAGCUUGGUUAGUAUUUAGUUA	0.213 ± 0.02	0.0126 ± 0.0037	0.0135 ± 0.005
UCCUGGAUCAGCUUGCAAAGUAUUUAGUAA	0.12 ± 0.0069	0.00426 ± 0.0026	0.00607 ± 0.0027
UCCUGCUACAGCUUGCAUAGUUAUUUAGUUA	0.0195 ± 0.0087	0.00428 ± 0.0024	0.00578 ± 0.0032
UCCUGCUACUGCAUGCAUAGUAUUUAGUUA	0.282 ± 0.025	0.00943 ± 0.0022	0.00847 ± 0.0024
UCCUCCUACAGCUAGCAUAGUAUAUAGUUA	0.192 ± 0.03	0.00339 ± 0.0026	0.00495 ± 0.0026
UCCUGGAACACCUUGCAUAGUAAUUAGUUA	0.191 ± 0.031	0.00362 ± 0.0024	0.00283 ± 0.0022
UCCUGGAUCACCAUGCAUAGUAUUUAGUUA	0.14 ± 0.019	0.00489 ± 0.0025	0.013 ± 0.0061
UCCUGCUACAGGCUUGCAUAGUAUUUAGUUA	0.241 ± 0.014	0.0112 ± 0.0031	0.00977 ± 0.0027
UCCUCCUACAGGAUGCAUAGUAUUUAGUAA	0.23 ± 0.017	0.00422 ± 0.0022	0.0119 ± 0.0048
UCCUGGAACAGCUUGUAUAGUAUUUAGUUA	0.323 ± 0.017	0.00685 ± 0.0022	0.0686 ± 0.013
UCCUGCCACAGCUUGCAUAGUAUUUAGUUA	0.331 ± 0.025	0.0105 ± 0.003	0.0631 ± 0.017
UCCUGGUACAGCUUGCAUAGUAGUUUAGUUA	0.217 ± 0.028	0.00833 ± 0.003	0.0074 ± 0.0029
UCCUGGAUCACCUUGCAUACUAUUUAGUUA	0.0453 ± 0.011	0.00336 ± 0.0028	0.00341 ± 0.0028
UCCUGCUACAGCUUGCAUAGUAUUUACGUUA	0.21 ± 0.023	0.00615 ± 0.0025	0.00429 ± 0.002
UCCUGGUACAGCUUGCAUAGUAGUUAGUUA	0.2 ± 0.034	0.00513 ± 0.0028	0.00515 ± 0.0021
